Data on 110 compounds can be found in PubChem BioAssay AID1117361 (Southern Research Institute, 2015).

In all, about 3,600 compounds went through this assay and about 900 (25%) were called active. The list is a sample of the results. Entries with a potency or affinity are not part of this list. Values without a mark were called inactive. How the calls were made is not given here.

As usually defined, the inhibition is the relative decrease from the control value, in per cent.

This test has as its target Protein Tat (Human immunodeficiency virus type 1 group M subtype B (isolate HXB2)) (UniProt P04608). As to the kind of experiment: HIV-1 Tat–TAR interaction blockers – biochemical, fluorescence polarization, FAM-labeled TAR RNA, counter-screen for Vif-APOBEC3G degradation inhibitor project, dose response (AID 1117361). The following applies: Tat-TAR RNA binding; series mostly up to 100 µM; inhibition: at the top concentration. (In general: Fluorescence polarisation rises when a labelled molecule tumbles more slowly, as on binding a larger partner.)
With `CCc1nc(SCC(=O)Nc2ccc(C(=O)O)cc2)n[nH]1`, the “inhibition” value is 0.68%.

Take `S=c1[nH]nc(COc2ccc(Cl)cc2)o1`: the “inhibition” value is 12.4%. For `O=C(NNc1cc(Cl)cc(Cl)c1)c1c(F)cccc1Cl`, the compound was called inactive. Consider `S=c1nc(-c2ccc(Br)cc2)oc2c1CCCC2`, for which the “inhibition” value is 13%. Consider `CCOC(=O)N1CCN(CC(=O)c2ccc3c(c2)CCN3C(C)=O)CC1`, for which the “inhibition” value is 10.1%. The same measure, in the same setting: next, `Cc1ccc(Cc2cnc(NC(=O)/C(C#N)=C/c3ccc(-c4ccc([N+](=O)[O-])cc4)o3)s2)cc1`: 10.8%. Still for that read-out and setting: under `CC(OC(=O)c1ccc([N+](=O)[O-])o1)C(=O)NC1CCCCC1C` (stereo not given) stands 7.42%; under `COc1cc(O)oc1C=Nc1ccccc1`, 8.78%. For `CCOc1ccccc1C1CC(=O)NC(SCC)=C1C#N` (stereo not given), the “inhibition” value is 10.8%. As for `O=S(=O)(Nc1ccc(Cc2ccncc2)cc1)c1ccc(Br)cc1`, the result was inactive. With `COc1ccc(N(CC(=O)NCCC2=CCCCC2)S(=O)(=O)c2ccccc2)cc1`, the “inhibition” value was 11.6%. Regarding `O=C1CC(c2ccco2)CC(O)=C1C=NCC1CCNCC1` (stereo not given), the outcome was inactive. Regarding `CCCN(CC(=O)Nc1ccccc1C)C(=O)COC(=O)c1cnc(C)cn1`, the call was inactive. With `CC(C)(C)NC(=O)CSc1nnc(-c2ccncc2)n1Cc1ccccc1`, the “inhibition” value was 6.76%.

On to `CCOC(=O)Cn1c(=O)oc2cc(S(=O)(=O)NC3CCCc4ccccc43)ccc21` (stereo not given), for which the call was inactive. With `CCn1c(SC(C)C(=O)NC2CCCc3ccccc32)nnc1-c1cccs1` (stereo not given), the “inhibition” value is 3.38%. Same read-out and setting: under `c1ccc2c(c1)ccc1nnc(SCc3ccc4c(c3)OCO4)n12` stands 12.2%. Still for that read-out and setting: under `CCC(c1ccc(O)c(O)c1)C(CC)c1ccc(O)c(O)c1` (stereo not given) stands 3.01%. For `CSc1ccc(CN(C)CC(=O)NC(=O)NCCC2=CCCCC2)cc1`, the call was inactive. `COc1cc(/C=N/N=C(N)N)ccc1OCc1ccc(Cl)cc1`: the compound was classed as inactive.

For the compound `CSc1cccc(-n2cc(-c3ccc4c(c3)OCO4)[nH]c2=O)c1`, the “inhibition” value was 3.41%. For `CSCC[C@@H](Nc1nc(-c2ccccc2)nc2c1oc1ccccc12)C(=O)O`, the “inhibition” value is 4.09%. On the same count and under the same terms, next, `CN1CCN(C(=O)C2CCN(S(=O)(=O)c3cnc[nH]3)CC2)CC1`: 8.19%.

Turning to `COCCCNC(=O)c1cc(OC)c(OC)c(OC)c1`, the outcome was inactive. Take `C/C=C/c1ccc(OCC(=O)N2CCc3cc(OC)c(OC)cc3C2)c(OC)c1`: the “inhibition” value was 1.65%. For the compound `Cc1nn(-c2ccccc2)cc1/C=N/O`, the “inhibition” value is 12.2%. Turning to `CCCc1nc(SCC(=O)N2CCCc3ccccc32)c2c(=O)n(C)c(=O)n(C)c2n1`, the call was inactive.

Take `O=C(NC(Cc1ccccc1)c1nc2ccccc2[nH]1)c1cccc([N+](=O)[O-])c1` (stereo not given): the call was inactive. Consider `CCOC(=O)C1=C(C)N=c2s/c(=C/c3ccco3)c(=O)n2C1c1cccc(OC)c1` (stereo not given), for which the “inhibition” value is 1.65%.

As to `CCOC(=O)C1=C(C)NC(C)=C(C(=O)OCC)C1c1cn(-c2ccccc2)nc1-c1ccco1`, the “inhibition” value was 25%. On the same count and under the same terms, next, `O=C(CN1c2ccccc2Sc2ccccc21)NNC(=S)Nc1ccc(Cl)cc1Cl`: 1.35%. With `CCCn1nc(NC(=O)c2cccs2)c2cc3ccccc3nc21`, the “inhibition” value is 16.2%.

As for `CC1=C(SCc2ccccc2)C(=O)c2ccccc2C1=O`, the outcome was inactive. For `CCCCNC(=O)c1onc(CSc2ccc(C(C)C)cc2)c1C(=O)O`, the “inhibition” value is 0.68%. The same measure, in the same setting: under `COc1ccc(CCN(C)C(=O)COC(=O)/C=C/c2ccc(C)o2)cc1OC` stands 8.35%; under `Cn1nc(C(F)(F)F)c(C#N)c1N1CCN(c2ccc(F)cc2)CC1`, 6.08%; under `Cn1cc(/C=C/C(=O)N2CCCC(C(=O)c3cccc(C(F)(F)F)c3)C2)cn1` (stereo not given), 6.6%. On to `CCOC(=O)C1Nc2ccc(Br)cc2C2C=CCC12` (stereo not given), for which the “inhibition” value is 5.68%. `CC(C)Cc1nc2oc3c(NCC(C)O)ncnc3c2c2c1CCCC2` (stereo not given): the compound was called inactive.

As to `O=C(NC1CCCCC1)C(c1ccc(F)cc1)N(C(=O)Cc1ccsc1)c1ccc(F)cc1` (stereo not given), the “inhibition” value is 0.68%.

As to `O=C1C(O)CC2c3ccccc3CC3(CCCC3)N12` (stereo not given), the “inhibition” value is 16.2%. As to `Cc1ccc2c(c1)NC(=O)c1cc([N+](=O)[O-])ccc1O2`, the “inhibition” value is 6.6%. Same read-out and setting: under `CCCCn1c(NCc2ccccc2NS(=O)(=O)c2ccc(C)cc2)nc2ccccc21` stands 4.73%; under `CCOC(=O)C1=C(c2ccccc2)NC(=O)NC1c1cc(Cl)c(O)c(OC)c1` (stereo not given), 0.82%. As for `CCOc1ccc(NC(=O)C(C)SC(N)=O)cc1` (stereo not given), the result was inactive. In the case of `CCOc1cc(/C=C2/C(=O)N(c3ccccc3)N=C2C)ccc1OC(=O)c1ccco1`, the “inhibition” value was 0.68%. Regarding `O=C(NC1CCN(C(=S)NCc2ccco2)CC1)C12CC3CC(CC(C3)C1)C2`, the call was inactive. As to `Cc1[nH]nc2c1C(c1cn[nH]c1-c1ccc(F)cc1)C(C#N)=C(N)O2` (stereo not given), the “inhibition” value is 9.46%. On to `COc1ccc2c(c1)O[C@@H](c1ccc3c(c1)OCO3)[C@H](OC(=O)Nc1cc(OC)c(OC)c(OC)c1)C2=O`, for which the outcome was inactive. Consider `Cn1cc(Br)c(C(=O)NC2CCCCC2)n1`, for which the “inhibition” value was 4.73%. As to `CCOCCCNC(=S)Nc1ccc2nc(N3CCN(CC)CC3)cc(C)c2c1`, the “inhibition” value is 7.68%. For the compound `Cc1nn(Cc2ccc(Cl)cc2Cl)c(C)c1NC(=O)NC12CC3CC(CC(C3)C1)C2`, the compound was classed as inactive. Turning to `Cc1c(C)c2ccc(O[C@@H]3O[C@H](CO)[C@H](O)[C@H](O)[C@H]3O)c(C)c2oc1=O`, the “inhibition” value is 6.35%. Turning to `Cn1c(SCC(=O)NC(c2ccccc2)c2ccccc2)nnc1-c1cccs1`, the “inhibition” value was 3.38%.

Consider `CCCC(=O)Nc1ccc(Br)cn1`, for which the “inhibition” value is 4.05%. As for `CC12CCC(C(=O)Nc3ccc(Br)cn3)(OC1=O)C2(C)C` (stereo not given), the compound was called inactive. As to `O=C(Nc1ccccc1F)c1ccc(S(=O)(=O)NCC2CCCO2)cc1` (stereo not given), the “inhibition” value is 4.77%. On to `O=C(Nc1ccc(F)cc1F)c1noc2c1CCC2`, for which the call was inactive. Consider `CC(C)(C)C1CCC(OC(=O)C[N+]2(C)CCCCC2)CC1` (stereo not given), for which the compound was called inactive. `COc1ccc(CNC(=O)C2CCCN(S(=O)(=O)c3c(C)nn(C)c3C)C2)cc1` (stereo not given): the call was inactive. Consider `CCCn1c(Sc2nnnn2-c2ccccc2)n[nH]c1=O`, for which the result was inactive. Still for that read-out and setting: next, `N#Cc1c(-c2ccccc2)nc2n1CCS2`: “inactive”. In the case of `O=C(Nc1nccc(-c2cccs2)n1)c1ccccc1Cl`, the “inhibition” value is 7.5%. Take `CCOc1cc(C(=O)Nc2c3c(nn2C(C)(C)C)CS(=O)C3)cc(OCC)c1OCC` (stereo not given): the “inhibition” value is 2.05%. On to `O=C(CCCN1C(=O)c2ccccc2C1=O)NCC1CCCO1` (stereo not given), for which the “inhibition” value is 4.77%.

Turning to `CCOn1c(=O)c(=O)n(OCc2ccccc2)c2ccccc21`, the outcome was inactive. In the case of `Oc1ccc(Cl)cc1-c1cc(-c2ccccc2)n[nH]1`, the “inhibition” value was 3.38%. Same read-out and setting: next, `O=C(c1ccco1)N1CCN(S(=O)(=O)c2ccc(F)cc2)CC1`: 10.1%; `CN1CCN(C(=O)/C(=C/c2ccc(F)cc2)NC(=O)c2ccccc2)CC1`: 1%.

`Cc1ccc(S(=O)(=O)Nc2ccc3c(c2)c2c(n3S(=O)(=O)c3ccc(C)cc3)CCCC2=O)cc1`: the compound was called inactive. Regarding `CCCNC(=O)c1ccc2c(c1)C1C3CCC(C3)C1C(c1ccccc1)N2` (stereo not given), the call was inactive.

In the case of `Cc1ccc(S(=O)(=O)NC(CC(C)C)C(=O)N2CCN(C/C=C/c3ccccc3)CC2)cc1` (stereo not given), the compound was classed as inactive. For `O=C(CNC(=O)c1cccs1)OCC(=O)c1ccc2ccccc2c1`, the “inhibition” value is 4.05%.

With `c1ccc(-c2nnc(-c3ccncc3)o2)cc1`, the “inhibition” value was 0.68%. For the compound `O=C(COC(=O)COc1ccc(Cl)cc1Cl)NC1CCCCCC1`, the “inhibition” value was 2.47%. On the same count and under the same terms, under `O=C(CC1NC(=O)NC1=O)Nc1cccc2ccccc12` (stereo not given) stands 2.7%. With `CC(NC(=O)CC1Nc2ccccc2NC1=O)c1ccccc1` (stereo not given), the “inhibition” value was 17.6%. On to `COc1ccc(OC)c(C2NC(=O)NC(C)=C2C(=O)Nc2ccc(C)cc2)c1` (stereo not given), for which the “inhibition” value was 0.68%.

As for `COc1ccc(NC(=O)c2cc3ccccn3n2)cc1`, the “inhibition” value was 13.5%. Take `Cc1cccc(C)c1OCCOCCN1CCN(C)CC1`: the result was inactive. On the same count and under the same terms, under `CCN(CC)c1ccc(C(=C2C=CC(=[N+](CC)CC)C=C2)c2ccccc2)cc1` stands “inactive”; under `O=C(Nc1nccs1)C1CCCN(S(=O)(=O)c2cccc3cccnc23)C1` (stereo not given), “inactive”.

As for `Cn1c(C(=O)N[C@@H](C(=O)O)c2ccccc2)cc2cc(Cl)ccc21`, the “inhibition” value was 29.1%. Consider `COc1ccc2nc(SCC(=O)NN)cc(C)c2c1`, for which the “inhibition” value is 4.05%. For the compound `Cc1ccc(SCCC(=O)NCc2ccco2)cc1`, the compound was classed as inactive. For the compound `CC(C)(C)c1nnc(NC(=O)c2ccc(Cl)nc2)s1`, the compound was called inactive. Regarding `N#Cc1ccccc1CN1C(=O)S/C(=C/c2cccn2-c2ccc(C(=O)O)cc2)C1=O`, the “inhibition” value was 22.4%. On the same count and under the same terms, next, `Cc1ccc(C(=O)O)cc1-c1ccc(/C=C2/NC(=O)N(c3ccccc3)C2=O)o1`: 10.3%.

For `CCNc1nc(OCCNS(=O)(=O)c2cc(C)ccc2C)nc(N(C)C)n1`, the “inhibition” value is 2.03%. Turning to `COc1ccccc1NC(=O)C(C)NS(=O)(=O)c1ccc(F)cc1` (stereo not given), the “inhibition” value is 7.5%. As for `CCc1ccc(OCCNC(=O)c2cccs2)cc1`, the “inhibition” value was 1.35%. Same read-out and setting: under `COc1ccccc1NC(=O)CN(c1ccccc1OC)S(=O)(=O)c1ccccc1` stands 3.3%; under `Cc1c(C(=O)NCc2cccnc2)oc2ccccc12`, 1.35%. As to `CCc1cccc(NC(=O)CCCCCC2NC(=O)NC2C)c1` (stereo not given), the call was inactive. For `COC(=O)C1=C(C)NC(=O)C1(NS(=O)(=O)c1ccc(C)cc1)C(F)(F)F` (stereo not given), the “inhibition” value is 2.05%. Still for that read-out and setting: under `Cc1ccc(C)c(NC(=S)NCc2ccccc2)c1` stands 9.07%.

Consider `O=C(O)C1=C(C(=O)Nc2ccc(F)c(Cl)c2)CCCC1`, for which the “inhibition” value is 10.1%. Still for that read-out and setting: under `CN1c2ccsc2/C(=N/NC(=O)c2c(F)cccc2F)CS1(=O)=O` stands 10.2%.

Take `COC(=O)CSc1nnc(CNC(=O)c2cccs2)n1-c1cc(OC)ccc1OC`: the compound was classed as inactive.

Regarding `Cc1ccc(NC(=O)CSc2nnc(C3CCCCC3)n2N)cc1F`, the “inhibition” value was 0.68%. Same read-out and setting: under `CCOC(=O)C1CCCN(c2ncnc3c2cnn3-c2ccc(Cl)cc2)C1` (stereo not given) stands 29.7%; under `COc1cccc(NC(=O)C2CCCN2C(=O)OCc2ccccc2)c1` (stereo not given), 4.05%. For the compound `O=C(O)c1cccc(S(=O)(=O)Nc2ccccc2Cl)c1`, the result was inactive. On to `CCOc1cccc(NC(=O)C2CCCN(S(=O)(=O)c3ccc(OC)cc3)C2)c1` (stereo not given), for which the compound was called inactive. For `O=c1nc(N2CCOCC2)nc2n1CCO2`, the “inhibition” value is 0.68%. With `Cc1cc(=O)n2nc(N3CCCC(C(=O)NC4CCC(C)CC4)C3)sc2n1` (stereo not given), the compound was classed as inactive.

For `CN(C)c1nc(OCCNC(=O)COc2ccc(Cl)cc2Cl)nc(N2CCOCC2)n1`, the result was inactive.

`Cc1ccc(NC(=O)CSc2nc(CSc3ccc(C)cc3)cc(=O)[nH]2)cc1`: the result was inactive.

Consider `CCCCC(=O)Nc1ccc(C(=O)NN2C(=O)c3ccccc3C2=O)cc1`, for which the “inhibition” value is 2.73%. Still for that read-out and setting: next, `O=C1c2cnc3nc(SCc4ccccc4)nn3c2CC2c3ccccc3CCN12` (stereo not given): 1.36%.
